# This is one part of the list. The true hit rate is not given.
# B1: VH:VL chains; a variant is named by its letters at X, in order (parent)
# chain 1: QVQLVQSGAEVKKPGASVKVSCKASGYTFTDYXMHWVRQAPGQGLEWMGXVNPNXXXTTYNQKFEGRVTMTTDTSTSTAYMELRSLRSDDTAVYYCARXNXLDXWGQGTTVTVSS
# chain 2: DIQMTQSPSSLSASVGDRVTITCSVSSSVSSIYLHWYQQKPGKAPKLLIYSTSNLASGVPSRFSGSGSGTDFTLTISSLQPEDFATYYCQVYSGYPLTFGGGTKVEIK
# Variants of: B1
# Test: yeast display scFab, FACS + sequencing
# Details: with MET
# Outline: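 Two magnetic rounds on Protein A beads coated with HGFR-Fc, followed by FACS, were used to enrich a yeast surface scFab library mutated in the heavy-chain CDRs. FACS gated the top 50% antigen-positive cells after 3 h labelling at room temperature with 1 nM HGFR-Fc and anti-Myc in PBSB plus 1% milk. Binding to the antigen was scored positive when a sequence occurred in both antigen-positive samples from deep sequencing and negative when it occurred only in the input.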
row,Variant,antigen binding call
1,YRRGAAAA,binds
2,YRRGGAAA,binds
3,ARRGSDVA,no binding
4,YRRGSAVA,binds
5,YRTEGAVA,binds
6,YTRGADGA,no binding
7,DREEGAVA,no binding
8,YETGAAAA,no binding
9,DETGGDWF,no binding
10,VEEEGDWV,no binding
11,VTGTGDWF,no binding
12,YRRGGAVA,binds
13,YRRGGAWA,binds
14,YRRGSAWA,binds
15,YREKAAWA,no binding
16,YTRGADWA,no binding
17,YRRGAAWA,binds
18,DEGGDDAA,no binding
19,VKGRADSA,no binding
20,VEKTGVGA,no binding
21,YRAGSAAA,binds
22,YRAKGAAA,binds
23,YRAGTAAA,binds
24,DRAGDAAA,no binding

row,Variant,antigen binding call
1,YAAKTAAA,no binding
2,YEAGTAVA,no binding
3,YRAESAAA,binds
4,VAEGGYAV,no binding
5,VTAEDFGV,no binding
6,AARADAVA,no binding
7,DGGKNDLA,no binding
8,YAGRGDWF,no binding
9,VKEKGDSA,no binding
10,YKGRGSWF,binds
11,VKGRGDSF,no binding
12,VKGRGSSF,binds
13,VKEKGSLF,binds
14,YGGRGSWV,no binding
15,DKGRGSSA,no binding
16,VEGRGDVF,no binding
17,VKEKGYLV,no binding
18,VKGRGSVF,binds
19,VTGRGDVF,no binding
20,VTTRADVV,no binding
21,YTGGADAV,no binding
22,YKGRGALF,binds
23,YKARSALF,binds
24,DGARGALF,no binding

row,Variant,antigen binding call
1,VKGRGSLF,binds
2,YKGRGSLF,binds
3,VKGRASGF,no binding
4,DAGGADWA,no binding
5,SARTDFWF chain 1 K19N,no binding
6,ATKTAFVS chain 1 M34I,no binding
7,SEAGDAVV,no binding
8,VTTRADVY,no binding
9,FKGEGAGV,no binding
10,FRGESAGS,binds
11,FRGESAGV,binds
12,DAKENDVF,no binding
13,VEGTSDLS,no binding
14,YRRKGSGA,binds
15,YAKADSGA,no binding
16,YTTGGDGA,no binding
17,YRKGSSGA,binds
18,FARKGSGA,no binding
19,YTKRSSGA,no binding
20,YRKGGSGA,binds
21,YRTGGSGA,binds
22,VKTGGAGA,no binding
23,YKTGGSGA,binds
24,DATGGSGA,no binding

row,Variant,antigen binding call
1,YRGKASWD,binds
2,DAGTGSWD,no binding
3,YRGRSSWD,binds
4,YRGRDSWD,binds
5,VTTKSSSA,no binding
6,ATATADWA,no binding
7,DKRKGVAF,no binding
8,VEAGDSWV,no binding
9,VTGTASSV,no binding
10,VKGRASSV,no binding
11,VRTEDSSV,binds
12,VRAEGSSV,binds
13,VRTEDDWV,no binding
14,VRTEDFGV,no binding
15,VRRKSSSV,binds
16,VRAGDDGV,no binding
17,VRAGDSSV,binds
18,VETEGSSV,no binding
19,VTEEGSSV,no binding
20,VETEGDGV,no binding
21,ATGANAGD,no binding
22,AETGASLS,no binding
23,DTKAADWV,no binding
24,SRRRGALD,binds

row,Variant,antigen binding call
1,SAREGALD,no binding
2,DREGGVSD,no binding
3,SGRGNALD,no binding
4,DATGGALD,no binding
5,DRRRGALD,binds
6,VTATADWA,no binding
7,VKGRADWD,no binding
8,SEEEGAGD,no binding
9,VAGTGDGV,no binding
10,VRRKDFLA,no binding
11,YAKRDALA,no binding
12,YRAKDALA,binds
13,YRRKDALA,binds
14,YRGKDALA,binds
15,DTTGSDWV,no binding
16,VAGTGDVY,no binding
17,YRGRGVGY,binds
18,VKGRSVGY,no binding
19,YRGRDVGY,no binding
20,VRGRGVGY,binds
21,VTGEDDWY,no binding
22,DTKAADVA,no binding
23,SEARSDGY,no binding
24,YKGADFGD,no binding

row,Variant,antigen binding call
1,YKGRGYAD,no binding
2,YKGRGDGD,binds
3,SAGRGYGD,no binding
4,YKGRGYGD,binds
5,YGGRGDAD,no binding
6,YKGRGDAD,binds
7,YAGRGDAD,no binding
8,YKGKGFGD,no binding
9,YKGRGFGD,binds
10,YEGGGDVA,no binding
11,VGAEGVWS chain 1 G66S,no binding
12,VEGGGDVD,no binding
13,VAGAGDSV,no binding
14,YAGRGDLV,no binding
15,YAGRGDLD,binds
16,YKGKGDGD,binds
17,YKGRGVGD,binds
18,YAGRGDVD,no binding
19,YAGRGVGD,no binding
20,VKTGGDGD,no binding
21,VEEEDYSS,no binding
22,FAAKTAAA,no binding
23,FRARSAAA,binds
24,FRAGGAAA,binds

row,Variant,antigen binding call
1,FRKGGAAA,binds
2,YRGGSAGA,binds
3,YRGRSAGA,binds
4,DRGRDAGA,no binding
5,VKGRGSWY,binds
6,VKGRGAWY,binds
7,VKGRADWY,no binding
8,VKTGGAWY,no binding
9,VKGRGFWY,no binding
10,VAAAGAAV,no binding
11,YKTRGSLD,binds
12,DKTGDSAD,binds
13,DKEGGSAD,no binding
14,YKTRGSAD,binds
15,YKTRSSAD,binds
16,DKKEDSAD,no binding
17,VKKESDSY,no binding
18,YAREDDGA,no binding
19,YRRGGSVD,binds
20,ARRGGSVD,no binding
21,YRRGTSVD,binds
22,DATGGDWA,no binding
23,YARRGDGA,no binding
24,YRRRGFGA,binds

row,Variant,antigen binding call
1,YRRRGVGA,binds
2,ARRRGSGA,no binding
3,YRRRGAGA,binds
4,YRRRGSGA,binds
5,YARADDSA,no binding
6,DTTGSSGV,no binding
7,VEAGDDAA,no binding
8,VKGRADLV,no binding
9,VKGRGAGY,binds
10,DAGRGDGY,no binding
11,VEGRGDGY,no binding
12,VKGRGVGY,no binding
13,YKGRGVGY,binds
14,YTGTSDWY,no binding
15,VKGKDVGY,no binding
16,DEGRGDWY,no binding
17,YKGRGDWY,binds
18,YKGRGDGY,binds
19,DKEGGDAS,no binding
20,DKEGGDVA,no binding
21,DTAEDFGV,no binding
22,YKGRGAGY,binds
23,VGGTSDVF,no binding
24,DGGKNDGS,no binding

row,Variant,antigen binding call
1,DTKRTAGD,no binding
2,YRRRGYGD,binds
3,YRREGAGD,binds
4,YRRRGVGS,binds
5,YRRRGAGD,binds
6,VTGEDDVA,no binding
7,DEGGTDVD,no binding
8,DRGGDDLV,no binding
9,DARGGDVY,no binding
10,YRRRGDGD,binds
11,YRRRGVGD,binds
12,SEARSDVF,no binding
13,DARGGDWV,no binding
14,YAGGDSGV,no binding
15,ARRGAAGV,no binding
16,YRRGDSGV,binds
17,YRRGASGV,binds
18,YTRGAAGV,no binding
19,DRRGDDGV,no binding
20,DARADSLV,no binding

# — the emibetuzumab library of Makowski et al. (2022)
